{"source": "PubChem BioAssay (NCATS)", "note": "Several values for one entry are separate records, joined by “and”; a condition that tells them apart may be missing. Equal values may be shown once. Results filed as inconclusive are left out. Values without a mark were called inactive. Activity calls are given as the source filed them. The call rests on the fitted dose curve; in most records, active means well fitted inhibition curve with a large enough effect; inconclusive means small, poorly fitted or top-dose-only effect; inactive means flat fitted curve, though single readings scatter. On the % scale 0 is the no-effect control and ±100 the full control effect; potency means the concentration at half of the fitted maximal effect."}
{"test_system": "KB-3-1", "experiment": "Cytotoxic Profiling of Annotated Libraries Using Quantitative High-Throughput Screening (AID 1296008); further: nearly all actives have a fitted effect of over 60% in size", "conditions": "Five cell lines viability, CellTiter-Glo ATP luminescence, 48-72 h; max response: stronger effect = lower value", "in_short": "(§1)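 Compounds were pin-transferred onto cells and incubated 48 or 72 hr at 37 degree Celsius, 95% humidity. CellTiter-Glo was added, plates sat 10 min at room temperature, then ATP-coupled luminescence was imaged as the viability read-out.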"}
{"compound": "COCCNCCCn1c(C(=O)CF)c(-c2ccc(C)cc2)c2c(N)ncnc21", "max response": "-1.17%"}
{"compound": "COc1cc(F)c(F)c(Nc2ccc(I)cc2F)c1NS(=O)(=O)C1(C[C@H](O)CO)CC1", "outcome": "inactive"}
{"compound": "N#Cc1ccc(C(c2ccc(C#N)cc2)n2cncn2)cc1", "max response": "-0.837% and -6.35%"}
{"compound": "OCCC#Cc1nc(-c2ccc(F)cc2)c(-c2ccncc2)n1CCCc1ccccc1", "max response": "6.14%"}
{"compound": "c1ccc(-c2nn3c(c2-c2ccnc4cc(OCCN5CCOCC5)ccc24)CCC3)nc1", "max response": "6.43%"}
{"compound": "O=S(=O)(N=Cc1c(O)ccc2ccccc12)c1cccs1", "max response": "0.0321%"}
{"compound": "O=C(C=Cc1ccc(/C=C/C(=O)Nc2ccc(C3=NCCN3)cc2)cc1)Nc1ccc(C2=NCCN2)cc1", "outcome": "inactive"}
{"compound": "Cc1cccc(-c2nn(C(=S)Nc3ccccc3)cc2-c2ccnc3ccccc23)n1", "max response": "-23.5%"}
{"compound": "COc1ccc2nc(S(=O)Cc3ncc(C)c(OC)c3C)[nH]c2c1", "note": "(stereo not drawn)", "max response": "-5.29%"}
{"compound": "CN(C)c1ccc(C2Nc3ccc4ccccc4c3C3=C2C(=O)CC(C)(C)C3)cc1Br", "note": "(stereo not drawn)", "max response": "1.11% and -17.2%"}
{"compound": "COc1cc2nccc(Oc3ccc(NC(=O)NC4CC4)c(Cl)c3)c2cc1C(N)=O", "outcome": "inactive"}
{"compound": "CCc1cc(Nc2nccc(-c3c(-c4ccc(OC)c(C(=O)Nc5c(F)cccc5F)c4)nc4ccccn34)n2)c(OC)cc1N1CCC(N2CCN(S(C)(=O)=O)CC2)CC1", "max response": "5.37% and -9.54%"}
{"compound": "Nc1nccc(-c2ccc3noc(-c4ccc(Cl)cc4)c3c2)n1", "max response": "5.59%"}
{"compound": "O=C(C1CC1)N1CC[C@@H](Cn2c(-c3ccc(-c4ccc5occc5c4)cc3)nc3cnccc32)C1", "max response": "3.71%"}
{"compound": "Cc1c(CCOc2ccc(C(=O)O)cc2)c2cc(Cl)ccc2n1C(c1ccccc1)c1ccccc1", "max response": "-12.2%"}
{"compound": "CCOC(=O)C1=C[C@]2(CC)CCCN3CCc4c(n1c1ccccc41)[C@@H]32", "max response": "2.59% and -10.9%"}
{"compound": "CC(C)(C)OC(=O)CN(Cc1ccc(Cl)cc1)Cc1ccc([N+](=O)[O-])s1", "max response": "0.3%"}
{"compound": "Cn1c(=O)c(F)c(Nc2ccc(I)cc2F)c2c(=O)n(C[C@@H](O)CO)cnc21", "max response": "-4.57%"}
{"compound": "Nc1ncnc2nc(-c3ccc(N4CCOCC4)nc3)cc(-c3cccc(Br)c3)c12", "outcome": "inactive"}
{"compound": "Nc1cccc(S(=O)(=O)N2CCCN(S(=O)(=O)c3ccc4c(c3)OCCO4)CC2)c1", "max response": "-7.85%"}
{"compound": "COc1ccc2c3n(c(=NC(=O)c4cccnc4)nc2c1OC)CCN3", "max response": "-17.8%"}
{"test_system": "NIH3T3", "experiment": "Cytotoxic Profiling of Annotated Libraries Using Quantitative High-Throughput Screening (AID 1296008); further: nearly all actives have a fitted effect of over 60% in size", "conditions": "Five cell lines viability, CellTiter-Glo ATP luminescence, 48-72 h; max response: stronger effect = lower value", "in_short": "as §1"}
{"compound": "COc1cc(F)c(F)c(Nc2ccc(I)cc2F)c1NS(=O)(=O)C1(C[C@H](O)CO)CC1", "max response": "-9.12%"}
{"compound": "N#Cc1ccc(C(c2ccc(C#N)cc2)n2cncn2)cc1", "max response": "2.6%"}
{"compound": "COc1cc(Oc2ccnc3cc(OC)c(OC)cc23)ccc1NC(=O)NC(C)c1nccs1", "note": "(stereo not drawn)", "outcome": "inactive"}
{"compound": "CCOC(=O)N[C@@H]1CC[C@@H]2[C@@H](C1)C[C@H]1C(=O)O[C@H](C)[C@H]1[C@@H]2C=Cc1ccc(-c2cccc(F)c2)cn1", "max response": "-8.03%"}
{"compound": "OCCC#Cc1nc(-c2ccc(F)cc2)c(-c2ccncc2)n1CCCc1ccccc1", "outcome": "inactive"}
{"compound": "Cc1ccc(NC(=O)c2cccc(C(C)(C)C#N)c2)cc1Nc1ccc2ncn(C)c(=O)c2c1", "Potency": "16.6 µM (active)"}
{"compound": "c1ccc(-c2nn3c(c2-c2ccnc4cc(OCCN5CCOCC5)ccc24)CCC3)nc1", "Potency": "5.26 µM (active)"}
{"compound": "O=S(=O)(N=Cc1c(O)ccc2ccccc12)c1cccs1", "outcome": "inactive"}
{"compound": "O=C(C=Cc1ccc(/C=C/C(=O)Nc2ccc(C3=NCCN3)cc2)cc1)Nc1ccc(C2=NCCN2)cc1", "outcome": "inactive"}
{"compound": "COc1ccc2nc(S(=O)Cc3ncc(C)c(OC)c3C)[nH]c2c1", "note": "(stereo not drawn)", "max response": "-7.21% and -1.13%"}
{"compound": "CN(C)c1ccc(C2Nc3ccc4ccccc4c3C3=C2C(=O)CC(C)(C)C3)cc1Br", "note": "(stereo not drawn)", "max response": "-6.99% and -2.22%"}
{"compound": "COc1cc2nccc(Oc3ccc(NC(=O)NC4CC4)c(Cl)c3)c2cc1C(N)=O", "Potency": "14.8 µM (active) and 4.11 µM (active)"}
{"compound": "CCc1cc(Nc2nccc(-c3c(-c4ccc(OC)c(C(=O)Nc5c(F)cccc5F)c4)nc4ccccn34)n2)c(OC)cc1N1CCC(N2CCN(S(C)(=O)=O)CC2)CC1", "max response": "-25.3%"}
{"compound": "Nc1nccc(-c2ccc3noc(-c4ccc(Cl)cc4)c3c2)n1", "max response": "-8.8%"}
{"compound": "NC(=O)c1ccc(-c2nc(-c3ccc4c(c3)OCCO4)c(-c3ccccn3)[nH]2)cc1", "max response": "-6.71%"}
{"compound": "O=C(C1CC1)N1CC[C@@H](Cn2c(-c3ccc(-c4ccc5occc5c4)cc3)nc3cnccc32)C1", "max response": "1.4%"}
{"compound": "Cc1c(CCOc2ccc(C(=O)O)cc2)c2cc(Cl)ccc2n1C(c1ccccc1)c1ccccc1", "max response": "-32.3%"}
{"compound": "CN(C)c1ccc(Nc2nc(N)n(C(=O)c3c(F)cccc3F)n2)cc1", "Potency": "10.5 µM (active)"}
{"compound": "CCOC(=O)C1=C[C@]2(CC)CCCN3CCc4c(n1c1ccccc41)[C@@H]32", "max response": "-12.6%"}
{"compound": "CC(C)(C)OC(=O)CN(Cc1ccc(Cl)cc1)Cc1ccc([N+](=O)[O-])s1", "max response": "1.62%"}
{"compound": "Nc1ncnc2nc(-c3ccc(N4CCOCC4)nc3)cc(-c3cccc(Br)c3)c12", "max response": "1.04%"}
{"compound": "Nc1cccc(S(=O)(=O)N2CCCN(S(=O)(=O)c3ccc4c(c3)OCCO4)CC2)c1", "max response": "-8.98%"}
